LMNA splice mod: qHTS Assay for Modulators of Lamin A Splicing; HeLa LMNA splicing GFP/RFP minigene ratio, 48 h; Potency, µM (doses to about 46.1 µM), for the others: at the top dose ratio change, negative = inhibition, actives largely listed as inhibitors; 200,000 compounds, 0.01% hits; AID 1487, 2009; active means well fitted inhibition curve with a large enough effect in the signal ratio, with a control signal flat, not every such curve was filed as active; inconclusive means small, poorly fitted or top-dose-only effect, or effect the other way, or a change in a side signal; the % refers to the signal ratio; further: on the % scale 0 is the no-effect control and ±100 the full control effect
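S3 HeLa stable clones carrying a lamin A-EGFP splicing minigene plus DsRed2 were seeded at 600 cells/well in Opti-MEM with 2% FBS, pin-dosed and incubated 48 h at 37°C. Acumen cytometry (488 nm) gave the GFP/RFP total-intensity ratio.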
JMJD2E inh: qHTS Assay for Inhibitors of Human Jumonji Domain Containing 2E (JMJD2E). Lysine-specific demethylase 4E (Homo sapiens), B2RXH2. JMJD2E catalytic domain, FDH-coupled NADH fluorescence (FDH is formaldehyde dehydrogenase). Potency, µM (highest dose often 57.1 µM), for inactives: top-dose activity change, negative = inhibition, usual class: inhibitors. 230,000 compounds, 1.6% hits. AID 2147, 2009;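 further: 0% = wells with enzyme and -100% = buffer wells without enzyme; nearly all actives have a fitted effect of over 50% in size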
ALDH1A1 inh: qHTS Assay for Inhibitors of Aldehyde Dehydrogenase 1 (ALDH1A1) | Aldehyde dehydrogenase 1A1 (Homo sapiens), P00352 | Purified ALDH1A1, NADH fluorescence, propionaldehyde substrate | Potency, µM (top dose mostly 75.3 µM), without a hit: top-dose activity, negative = inhibition, hits mostly inhibitors | 220,000 compounds, 7.3% hits | AID 1030, 2008;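 further: plate controls were no enzyme wells and a reference inhibitor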
Target sequence (P00352 whole entry, looked up): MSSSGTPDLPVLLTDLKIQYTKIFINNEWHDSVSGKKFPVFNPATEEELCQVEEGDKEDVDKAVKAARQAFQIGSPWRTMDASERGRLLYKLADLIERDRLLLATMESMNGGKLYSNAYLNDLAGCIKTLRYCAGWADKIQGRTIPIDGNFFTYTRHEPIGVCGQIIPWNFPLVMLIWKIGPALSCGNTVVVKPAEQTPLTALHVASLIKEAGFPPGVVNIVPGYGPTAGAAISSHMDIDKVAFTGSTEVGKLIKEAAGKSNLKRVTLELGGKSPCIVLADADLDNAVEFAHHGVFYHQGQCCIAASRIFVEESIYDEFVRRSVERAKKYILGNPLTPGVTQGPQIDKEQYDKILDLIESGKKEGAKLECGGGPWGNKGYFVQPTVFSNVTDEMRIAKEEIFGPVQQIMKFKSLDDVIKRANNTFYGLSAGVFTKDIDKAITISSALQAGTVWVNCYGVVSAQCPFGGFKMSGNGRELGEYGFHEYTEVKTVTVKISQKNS
HPGD inh: qHTS Assay for Inhibitors of HPGD (15-Hydroxyprostaglandin Dehydrogenase). purified HPGD, NADH fluorescence kinetic, PGE2 substrate. AID 894, 2007. Potency, µM, for inactives: top-dose activity change, negative = inhibition, hits mostly inhibitors. 150,000 compounds, 4.3% hits; further: on the % scale 0 is the no-effect control and ±100 the full control effect
Target sequence (P15428 whole entry, looked up): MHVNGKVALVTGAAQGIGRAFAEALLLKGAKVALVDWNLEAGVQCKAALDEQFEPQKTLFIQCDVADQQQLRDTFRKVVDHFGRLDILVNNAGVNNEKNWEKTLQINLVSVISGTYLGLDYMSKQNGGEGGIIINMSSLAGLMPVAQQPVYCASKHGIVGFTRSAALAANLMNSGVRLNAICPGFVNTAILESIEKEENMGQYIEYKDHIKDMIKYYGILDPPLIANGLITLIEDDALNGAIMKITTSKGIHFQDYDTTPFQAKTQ
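20 nM HPGD preincubated 15 min at room temperature with compound in 50 mM Tris-HCl pH 8, 0.01% Tween 20. Started with 1 mM NAD+ and 30 uM prostaglandin E2; NADH fluorescence (360/450 nm) read 5 times over 30-s intervals, last minus first.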
HTT aggregate: qHTS Multiplex Assay to Identify Dual Action Probes in a Cell Model of Huntington: Aggregate Formation (GFP); PC12 HttQ103-GFP aggregates, Acumen cytometry, 40 h; Potency, µM (top dose mostly 46.1 µM), for the others: at the top dose activity change, negative = inhibition, usual class: inhibitors; 220,000 compounds, 1.1% hits; AID 1688, 2009; active means well fitted curve in the direction sought with a large enough effect; inconclusive means small, poorly fitted or top-dose-only effect, or another doubt; inactive means no such curve, though single readings can be large; an effect the other way counts as inactive or inconclusive; further: on the % scale 0 is the no-effect control and ±100 the full control effect; nearly all actives have a fitted effect of over 60% in size
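Huntingtin Q103 exon 1–GFP aggregates in induced PC12 cells (100 nM tebufenozide) were quantified by cytometry from lysates, with compounds dosed in titration.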
HTT ATP protect: qHTS Multiplex Assay to Identify Dual Action Probes in a Cell Model of Huntington: Cytoprotection (ATP); PC12 HTT-Q103 induced, cytoprotection, ATP luminescence, 40 h; Potency, µM (top dose mostly 56.4 µM), for inactives: cytoprotection (ATP increase), actives largely listed as activators; 230,000 compounds, 0.14% hits; AID 1471, 2008; active means well fitted curve in the direction sought with a large enough effect; inconclusive means small, poorly fitted or top-dose-only effect, or another doubt; inactive means no such curve, though single readings can be large; an effect the other way counts as inactive or inconclusive; further: % of control where 0% means no effect; nearly all actives have a fitted effect of over 45% in size
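Readout: ATPlite luminescence (ATP level). Model: stable PC12, inducible Htt exon1 Q103-GFP. Inducer: tebufenozide, 100 nM final. Compounds: dose series. No G418 in medium.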
Active calls of the source: *; ! = repeats disagree; [ ] = another dose, or the depositor's remark. Hits are enriched below; roughly 9.2% of the tested compounds scored in any of these assays. Unless noted, the call rests on the fitted dose curve; in most records, active means well fitted inhibition curve with a large enough effect (not every such curve was filed as active); inconclusive means small, poorly fitted or top-dose-only effect, or another doubt; inactive means no such curve, though single readings can be large or run the other way. Potency means the concentration at half of the fitted maximal effect.

What do the screens show for `N#CSCC(=O)N1c2ccccc2CCc2ccccc21`?
LMNA splice mod: inconclusive; JMJD2E inh: -3%; ALDH1A1 inh: 0.79µM*; HPGD inh: 18µM*; HTT aggregate: inconclusive; HTT ATP protect: 20%[10 µM]

Results for NC1(P(=O)(O)O)CCCCC1 ?
ALDH1A1 inh: 4%[13.5 µM]; HPGD inh: -10%; HTT ATP protect: -13%[10 µM]

What do the screens show for `C[C@@H](O)CN(CCN(C[C@@H](C)O)C[C@@H](C)O)C[C@@H](C)O.O=[N+]([O-])O.[Cu]`?
ALDH1A1 inh: inconclusive; HPGD inh: 4%; HTT ATP protect: -17%[10 µM]

What do the screens show for `Cc1ccc(S(=O)ON2CCC(C(=O)O)(c3ccccc3)CC2)cc1` (stereo unspecified)?
ALDH1A1 inh: 15%[13.5 µM]; HPGD inh: -9%; HTT ATP protect: 15%[10 µM]

Results for CN1[C@@H](CC(=O)c2ccccc2)CCC[C@@H]1C[C@@H](O)c1ccccc1 ?
LMNA splice mod: -11%; JMJD2E inh: 4%[25.5 µM]; ALDH1A1 inh: -4%[20.9 µM]; HPGD inh: -4%; HTT ATP protect: 4%

Results for O=[N+]([O-])c1ccc2nc(CCCc3nc4ccc([N+](=O)[O-])cc4[nH]3)[nH]c2c1 ?
LMNA splice mod: inconclusive; JMJD2E inh: -7%; ALDH1A1 inh: 14µM*

How did CCC(=Nc1cc(OC)ccc1OC)c1c(O)[nH]c(=O)[nH]c1=O do in these assays?
LMNA splice mod: inconclusive; JMJD2E inh: -5%; ALDH1A1 inh: inconclusive; HPGD inh: 25µM*; HTT aggregate: -5%; HTT ATP protect: -4%

How did CN1CCC[C@@H]1c1cccnc1 do in these assays?
LMNA splice mod: inconclusive; ALDH1A1 inh: inconclusive; HTT aggregate: 12%; HTT ATP protect: 18%

Results for CCCN1CCC[C@@H]2Cc3n[nH]cc3C[C@H]21 ?
LMNA splice mod: inconclusive; JMJD2E inh: 1%; ALDH1A1 inh: -4%; HPGD inh: -13%

What do the screens show for `Oc1c(Cl)c(Cl)c(Cl)c(Cl)c1Cl` (tested in a mixture with another compound)?
ALDH1A1 inh: 4%[13.5 µM]; HTT ATP protect: 2%[10 µM]

Results for O=C1NC(=O)C(=Cc2ccc(OCC(=O)N3CCOCC3)cc2)C(=O)N1 ?
LMNA splice mod: inconclusive; JMJD2E inh: inconclusive; ALDH1A1 inh: 5µM*; HPGD inh: -20%; HTT aggregate: -11%

How did O=C1NC(=O)N(CCC2=CCCCC2)C(=O)/C1=C/c1ccc(O)cc1 do in these assays?
LMNA splice mod: -2%; JMJD2E inh: inconclusive; ALDH1A1 inh: 0.79µM*; HPGD inh: 11µM*; HTT aggregate: 3%; HTT ATP protect: 15%[10 µM]

Results for O=C(O)CCn1cc(C=C2C(=O)NC(=O)NC2=O)c(-c2ccc(Br)cc2)n1 ?
LMNA splice mod: inconclusive; JMJD2E inh: inconclusive; ALDH1A1 inh: -4%; HPGD inh: 28µM*; HTT aggregate: inconclusive

How did CCN(CCCl)Cc1ccccc1Br do in these assays?
LMNA splice mod: inconclusive; JMJD2E inh: 3%; ALDH1A1 inh: -5%; HPGD inh: 5%; HTT ATP protect: -1%[1.9 µM]

Results for Cc1cc(OCC(=O)OC(C)(C)C)c2c3c(c(=O)oc2c1)CCC3 ?
LMNA splice mod: 14%; JMJD2E inh: 4.5µM*; ALDH1A1 inh: inconclusive; HPGD inh: inconclusive; HTT aggregate: 2%; HTT ATP protect: 2%

Results for CN(CCC(=O)O)C1=Nc2ccc(Cl)cc2C(c2ccccc2)=[N+]([O-])C1 ?
ALDH1A1 inh: 7%[13.5 µM]; HPGD inh: -5%; HTT ATP protect: 5%[10 µM]

Results for CCSC(=O)Cl ?
ALDH1A1 inh: inconclusive; HPGD inh: -9%; HTT ATP protect: -10%

Results for CCCCCOc1ccc(C)cc1CN(CCCl)CCCl ?
JMJD2E inh: -26%; ALDH1A1 inh: 20µM*; HTT aggregate: 2%[9.22 µM]; HTT ATP protect: 10%[10 µM]

What do the screens show for `C=CCOCC1CO1` (stereo unspecified)?
ALDH1A1 inh: inconclusive; HPGD inh: -10%; HTT ATP protect: 7%

Results for O=C1C2CC=CCC2C(=O)N1SC(Cl)(Cl)Cl (stereo unspecified) ?
LMNA splice mod: inconclusive; ALDH1A1 inh: 0.4µM*; HPGD inh: 7.1µM*; HTT aggregate: 14µM*; HTT ATP protect: -99%

What do the screens show for `C[C@@]12CC[C@H]3[C@H](CCC4=CC(=O)CC[C@H]43)[C@H]1CC[C@H]2OC1(O)C(=O)c2ccccc2C1=O`?
ALDH1A1 inh: 0.32µM*; HPGD inh: -1%; HTT ATP protect: 7%[10 µM]

What do the screens show for `O=S(=O)(Cl)c1ccccc1`?
ALDH1A1 inh: inconclusive; HPGD inh: -11%; HTT ATP protect: -23%

Results for O=C1NC(=O)C(=C/C=C/c2coc3ccc(Br)cc3c2=O)C(=O)N1 ?
LMNA splice mod: 9%[46 µM]; JMJD2E inh: -6%; ALDH1A1 inh: 3.2µM*; HTT aggregate: -1%[9.22 µM]; HTT ATP protect: 1%[10 µM]

What do the screens show for `CN1CCN(c2ccc([N+](=O)[O-])c3[nH]o[n+](=O)c23)CC1`?
HTT ATP protect: -93%[10 µM]

How did CC(=O)Nc1ccc(N(C(=O)Cn2nnc3ccccc32)C(C(=O)NC2CCCC2)c2ccc(O)c(O)c2)cc1 (stereo unspecified) do in these assays?
LMNA splice mod: inconclusive; JMJD2E inh: 7.9µM*; ALDH1A1 inh: -10%; HTT aggregate: 2%[9.22 µM]; HTT ATP protect: -5%[10 µM]

How did O=C(CSC1c2ccccc2-c2ccccc21)N/N=C/c1ccccc1O do in these assays?
LMNA splice mod: inconclusive; JMJD2E inh: 25µM*; ALDH1A1 inh: -9%; HPGD inh: -29%; HTT aggregate: -5%[1.84 µM]; HTT ATP protect: -17%

What do the screens show for `CC[C@H](CO)NC(=O)[C@@H]1C=C2c3cccc4c3c(cn4C)C[C@@H]2N(C)C1`?
HTT ATP protect: -5%[1.9 µM]

Results for O=C(O)C[O][Sb][O]CC(=O)O ?
ALDH1A1 inh: 11%[13.5 µM]; HPGD inh: 0%; HTT ATP protect: -11%[10 µM]

Bioassay records: PubChem, National Center for Advancing Translational Sciences (NCATS)
